Source: PubChem BioAssay (NCI)
About 79,000 compounds went through this panel and 15% of them were active in at least one assay; those are over-represented in the sample as a whole. A number with no mark means an inactive call. Activity calls are given as the source filed them. Rule as the data show it: active = growth inhibition above about 70%; inactive = the rest.

What was measured:
[1] = NCI Yeast Anticancer Drug Screen. Data for the rad50 strain (AID 155);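 also: 0% = growth of vehicle-only cultures of the same strain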; conditions: S. cerevisiae rad50 strain growth inhibition, hits give high values
Procedure, shortened: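 Cells are treated with compound, grown, and their growth is then scored against vehicle-only cultures of the same repair-deficient yeast strain.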

[2] = NCI Yeast Anticancer Drug Screen. Data for the mec2-1 strain (AID 157); conditions: S. cerevisiae mec2-1 strain, hits give high values
Procedure, shortened: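 Yeast mec2-1 mutant treated with compound. Readout: growth inhibition vs vehicle controls.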

[3] = NCI Yeast Anticancer Drug Screen. Data for the sgs1 mgt1 strain (AID 161);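 also: 0% = growth of cultures given vehicle only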; conditions: S. cerevisiae sgs1 mgt1 strain, hits give high values
Procedure, shortened: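 Read-out: growth inhibition vs vehicle controls. Cells: mutant yeast strain deficient in DNA damage repair.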

[4] = NCI Yeast Anticancer Drug Screen. Data for the cln2 rad14 strain (AID 165);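 also: 0% = growth equal to vehicle treated cultures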; conditions: S. cerevisiae cln2 rad14 strain, hits give high values
Procedure, shortened: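 cln2 rad14 yeast strain; compound exposure; growth inhibition read vs vehicle controls.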

[5] = NCI Yeast Anticancer Drug Screen. Data for the bub3 strain (AID 167); conditions: S. cerevisiae bub3 mutant strain, hits give high values
Procedure, shortened: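 Part of a panel of yeast mutants defective in DNA damage repair or cell cycle regulation. Each strain is grown with compound, and inhibition is calculated relative to solvent-treated cultures.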

[6] = NCI Yeast Anticancer Drug Screen. Data for the mlh1 rad18 strain (AID 175); conditions: S. cerevisiae mlh1 rad18 strain growth inhibition, hits give high values
Procedure, shortened: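 Yeast w/ defined DNA-repair lesions; compound exposure; growth vs vehicle controls → % inhibition.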

[7] = at 5.0 µM (retest, dose inferred, filed as 0.5)
[8] = at 50.0 µM (retest, dose inferred, filed as 5.0)

SMILES: Cc1[nH]c(=O)[nH]c(=O)c1CN(C)Cc1cc(Cl)cc(Cl)c1O
- growth inhibition [1, 7]: -4%
- growth inhibition [1, 8]: 70% (active)
- growth inhibition ([1]; at 50.0 µM): 53.1%
- growth inhibition [2, 7]: -8%
- growth inhibition [2, 8]: 55%
- growth inhibition ([2]; at 50.0 µM): 26.9%
- growth inhibition [3, 7]: 0%
- growth inhibition [3, 8]: 95% (active)
- growth inhibition ([3]; at 50.0 µM): 77.4% (active)
- growth inhibition [4, 7]: -3%
- growth inhibition [4, 8]: 43%
- growth inhibition ([4]; at 50.0 µM): 22%
- growth inhibition [5, 7]: -8%
- growth inhibition [5, 8]: 46%
- growth inhibition ([5]; at 50.0 µM): 30.1%
- growth inhibition [6, 7]: -3%
- growth inhibition [6, 8]: 82% (active)
- growth inhibition ([6]; at 50.0 µM): 77.5% (active)

SMILES: Brc1ccc(N2COc3ccc4ccccc4c3C2)cc1
- growth inhibition [1, 7]: 9%
- growth inhibition [1, 8]: -23%
- growth inhibition ([1]; at 50.0 µM): 19.2%
- growth inhibition [2, 7]: 19%
- growth inhibition [2, 8]: -1%
- growth inhibition ([2]; at 50.0 µM): 35.5%
- growth inhibition [3, 7]: 16%
- growth inhibition [3, 8]: -4%
- growth inhibition ([3]; at 50.0 µM): 62.4%
- growth inhibition [4, 7]: -17%
- growth inhibition [4, 8]: -3%
- growth inhibition ([4]; at 50.0 µM): 0.95%
- growth inhibition [5, 7]: 9%
- growth inhibition [5, 8]: -3%
- growth inhibition ([5]; at 50.0 µM): 77.9% (active)
- growth inhibition [6, 7]: 16%
- growth inhibition [6, 8]: 2%
- growth inhibition ([6]; at 50.0 µM): 46.4%

SMILES: S=c1[nH]c2cc(-c3ccccc3)ccc2o1
- growth inhibition [1, 7]: 63%
- growth inhibition [1, 8]: 98% (active)
- growth inhibition ([1]; at 50.0 µM): 64.2%
- growth inhibition [2, 7]: 37%
- growth inhibition [2, 8]: 98% (active)
- growth inhibition ([2]; at 50.0 µM): 53.1%
- growth inhibition [3, 7]: 17%
- growth inhibition [3, 8]: 72% (active)
- growth inhibition ([3]; at 50.0 µM): 78% (active)
- growth inhibition [4, 7]: 52%
- growth inhibition [4, 8]: 65%
- growth inhibition ([4]; at 50.0 µM): 47.1%
- growth inhibition [5, 7]: 19%
- growth inhibition [5, 8]: 52%
- growth inhibition ([5]; at 50.0 µM): 52%
- growth inhibition [6, 7]: 51%
- growth inhibition [6, 8]: 98% (active)
- growth inhibition ([6]; at 50.0 µM): 47.8%

SMILES: CCOC(=O)N1CCN(CCCCCCOc2c(Cl)cc(Cl)cc2Cl)CC1
- growth inhibition [1, 7]: 45%
- growth inhibition [1, 8]: 98% (active)
- growth inhibition ([1]; at 50.0 µM): 98.7% (active)
- growth inhibition [2, 7]: 41%
- growth inhibition [2, 8]: 99% (active)
- growth inhibition ([2]; at 50.0 µM): 96.1% (active)
- growth inhibition [3, 7]: 71% (active)
- growth inhibition [3, 8]: 99% (active)
- growth inhibition ([3]; at 50.0 µM): 92% (active)
- growth inhibition [4, 7]: 58%
- growth inhibition [4, 8]: 98% (active)
- growth inhibition ([4]; at 50.0 µM): 98.4% (active)
- growth inhibition [5, 7]: 64%
- growth inhibition [5, 8]: 98% (active)
- growth inhibition ([5]; at 50.0 µM): 97.2% (active)
- growth inhibition [6, 7]: 49%
- growth inhibition [6, 8]: 99% (active)
- growth inhibition ([6]; at 50.0 µM): 98.2% (active)

SMILES: CCCCCCCCCCCCCCCCN
- growth inhibition [1, 7]: 98% (active)
- growth inhibition [1, 8]: 97% (active)
- growth inhibition ([1]; at 50.0 µM): 99% (active)
- growth inhibition [2, 7]: 20%
- growth inhibition [2, 8]: 99% (active)
- growth inhibition ([2]; at 50.0 µM): 99.4% (active)
- growth inhibition [3, 7]: 99% (active)
- growth inhibition [3, 8]: 98% (active)
- growth inhibition ([3]; at 50.0 µM): 99.2% (active)
- growth inhibition [4, 7]: 54%
- growth inhibition [4, 8]: 97% (active)
- growth inhibition ([4]; at 50.0 µM): 98.8% (active)
- growth inhibition [5, 7]: 98% (active)
- growth inhibition [5, 8]: 98% (active)
- growth inhibition ([5]; at 50.0 µM): 98.8% (active)
- growth inhibition [6, 7]: 98% (active)
- growth inhibition [6, 8]: 98% (active)
- growth inhibition ([6]; at 50.0 µM): 98.7% (active)
